Among the data in the supplement of paper PMC7866885, “A novel bicyclic 2,4-diaminopyrimidine inhibitor of Streptococcus suis dihydrofolate reductase” (PeerJ, 2021) are percent growth values, retold here.

Structures are written as SMILES. ± gives the standard deviation.

The subject of one assay is Streptococcus suis HE06. Briefly: percent growth relative to DMSO control; higher = less growth inhibition. The conditions noted are these: 10 µM; incubation time 18 h. The protocol: (§1)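 CLSI broth microdilution: 5x10^4 CFU of Streptococcus suis (strain P1/7 or HE06) incubated with 10 µM Pathogen Box compound in cation-adjusted Mueller Hinton broth, 37 °C, 5% CO2, 18 h. Growth read as OD600 and expressed as percent of the DMSO-treated control (100%); mean ± SD of three independent experiments.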
Take `COc1cc(C(F)(F)F)nc2ccc(C)c(N)c12`: the percent growth came out at 101 ± 4.2%.
With `COc1cccn2c(C(=O)N3CCCCC3)c(C(F)(F)F)nc12`, the percent growth turned out to be 111 ± 22%.
On to `Cc1cc(NC(=O)c2ccc(S(=O)(=O)N(Cc3ccccc3)C(C)C)cc2)no1`, for which the percent growth was determined as 105 ± 27%.
With `Nc1ncnc2[nH]nc(Cc3cccc4ccccc34)c12`, the percent growth came out at 104 ± 35%.
The same measure, in the same setting: the figure for `Brc1cncc(-c2cc(NCCCn3ccnc3)nc(-c3ccccc3)n2)c1` is 46.7 ± 37%; for `CCc1ccc([C@@H]2C[C@H](C(F)(F)F)n3ncc(C(=O)NCc4ccc(OC)cc4)c3N2)cc1` it is 92.3 ± 12%.
Consider `Oc1c(I)cc(I)c2cccnc12`, for which the percent growth was determined as 0.688 ± 0.61%.
`FC(F)(F)c1cc(NCCc2ccccc2)nc(-c2ccccn2)n1`: the percent growth worked out at 1.92 ± 3.3%.
Consider `CC1CC1C(=O)NC1CCN(CC2(c3ccccc3)CCCCC2)CC1` (stereo not drawn), for which the percent growth stood at 76.8 ± 15%.
Turning to `CS(=O)(=O)N1CCC(CCn2nc(Cc3cccc4ccccc34)c3c(N)ncnc32)CC1`, the percent growth was found to be 90.3 ± 15%.
For the compound `O=C(CN1CCOCC1)Nc1ccc2ncnc(Nc3ccc(OCc4cccc(F)c4)c(Cl)c3)c2c1`, the percent growth was found to be 53.5 ± 39%.
On the same count and under the same terms, the figure for `Cc1ccc(-c2nc(CN(Cc3ccccn3)C(C)C)cs2)o1` is 25.7 ± 44%; for `CCc1ccccc1-n1c(C)cn2c3c(=O)n(C(C(=O)OC)C(C)C)c(=O)n(C)c3nc12` (stereo not drawn) it is 109 ± 4.8%; for `O=C(Nc1ccc(N2CCNCC2)nc1)c1oc(-c2ccccc2)nc1C(F)(F)F` it is 93.7 ± 20%.
Turning to `O=C(c1ccc(F)cc1)N(CCNc1ccccc1)c1ccccc1`, the percent growth is 106 ± 17%.
In the case of `Cn1c(=O)c2c(S(C)(=O)=O)snc2n(C)c1=O`, the percent growth was determined as 40.1 ± 32%.
Still for that read-out and setting: next, `CC(C)(C)c1cnc(NC(=O)c2ccccc2O)s1`: 19.7 ± 28%; `CC(=O)Nc1ccc(-c2noc(CC3CCCN(Cc4cccc(F)c4C)C3)n2)cc1` (stereo not drawn): 109 ± 44%; `N#Cc1nc(-c2ccccc2)oc1S(=O)(=O)c1ccc(Cl)cc1`: 96.9 ± 9.2%.
As to `NCCN(C(=O)c1ccc(Cl)cc1Cl)c1ccc(OCc2ccc(Cl)cc2)cc1`, the percent growth came out at 68.3 ± 61%.
Take `O=C1Nc2ccc(Br)cc2C12NCCc1c2[nH]c2ccccc12` (stereo not drawn): the percent growth turned out to be 94.7 ± 15%.
In the case of `Cc1cccc(NC(=O)c2cc(S(=O)(=O)N(C)c3ccc(F)cc3)ccc2Cl)n1`, the percent growth came to 111 ± 31%.
As to `CCN(CC)CCCN1CCN(C(=O)c2cccc(-c3noc(C(F)(F)F)n3)c2)CC1`, the percent growth is 90.3 ± 14%.
Take `CCC(Sc1nc2ccccc2o1)C(=O)Nc1nnc(C)s1` (stereo not drawn): the percent growth amounted to 34.1 ± 46%.
On the same count and under the same terms, the figure for `CC(C)NCC(=O)Nc1cccc(C(=O)Nc2cccc(C(F)(F)F)c2)c1` is 104 ± 4.8%; for `COCC(C)NC(=O)CSc1ncnc2sc(-c3ccccc3)cc12` (stereo not drawn) it is 95.4 ± 33%.
Consider `Cc1ccc2c(c1C)NC(=O)C21NN=C(c2ccccc2)S1` (stereo not drawn), for which the percent growth worked out at 0.434 ± 0.78%.
On to `N=C(N)Nc1ccc(-c2ccc(-c3ccc(N=C(N)N)c(Cl)c3)o2)cc1Cl`, for which the percent growth was determined as 27.7 ± 29%.
As for `CC1=Nc2ccc(Cl)cc2C(c2ccccc2)N1CCNC(=O)CN(C)C` (stereo not drawn), the percent growth was found to be 84.8 ± 4.2%.
In the case of `CS(=O)(=O)Cc1nc2ccccc2oc1=O`, the percent growth was found to be 67.6 ± 7.5%.
As to `C[C@H]1COc2c(N3CCN(C)CC3)c(F)cc3c(=O)c(C(=O)O)cn1c23`, the percent growth came to 1.93 ± 0.63%.
For the compound `Cc1cc(O)nc(-n2nc(C)cc2C)n1`, the percent growth came to 18.2 ± 21%.
`CO[C@H]1/C=C/O[C@@]2(C)Oc3c(C)c(O)c4c(O)c(/c(=C/NN5CCN(C)CC5)c(O)c4c3C2=O)=N\C(=O)/C(C)=C\C=C/[C@H](C)[C@H](O)[C@@H](C)[C@@H](O)[C@@H](C)[C@H](OC(C)=O)[C@@H]1C`: the percent growth was determined as 4.41 ± 2.2%.
As to `CCN(CC)S(=O)(=O)c1ccc(Cl)c(C(=O)Nc2ccc3nc(C)sc3c2)c1`, the percent growth was 83.9 ± 6.7%.
Consider `CCc1ccc(S(=O)(=O)Nc2cc(CN3CCN(CCC(C)C)CC3)ccc2C)cc1`, for which the percent growth was 95.7 ± 12%.
For the compound `CCc1cc(=O)n(C)c(SC(C)C(=O)Nc2ccc(F)cc2)n1` (stereo not drawn), the percent growth was found to be 110 ± 23%.
As to `O=C(NCCN1CCCC1)c1cc(NCCCCN2CCC(F)(F)CC2)nc2ccc(Cl)cc12`, the percent growth worked out at 93 ± 6.6%.
Take `CCn1ncc2c(NC3CCOCC3)c(CNC(=O)c3ccnn3C)c(C)nc21`: the percent growth amounted to 109 ± 24%.
Same read-out and setting: next, `Cc1ccc2[nH]c(C3CCCNC3)c(-c3ccncc3)c2c1` (stereo not drawn): 108 ± 31%.

In a further assay the test system is Streptococcus suis P1/7. The assay is described as above. The conditions noted are these: 10 µM; incubation time 18 h. The protocol: as §1
Turning to `COc1cc(C(F)(F)F)nc2ccc(C)c(N)c12`, the percent growth was determined as 95.8 ± 24%.
Still for that read-out and setting: next, `COc1cccn2c(C(=O)N3CCCCC3)c(C(F)(F)F)nc12`: 87 ± 21%; `Cc1cc(NC(=O)c2ccc(S(=O)(=O)N(Cc3ccccc3)C(C)C)cc2)no1`: 71.6 ± 30%; `Nc1ncnc2[nH]nc(Cc3cccc4ccccc34)c12`: 66.1 ± 20%.
For `Brc1cncc(-c2cc(NCCCn3ccnc3)nc(-c3ccccc3)n2)c1`, the percent growth amounted to 43.7 ± 51%.
For the compound `CCc1ccc([C@@H]2C[C@H](C(F)(F)F)n3ncc(C(=O)NCc4ccc(OC)cc4)c3N2)cc1`, the percent growth was found to be 75.4 ± 5.3%.
With `Oc1c(I)cc(I)c2cccnc12`, the percent growth is -0.0569 ± 0.099%.
Regarding `FC(F)(F)c1cc(NCCc2ccccc2)nc(-c2ccccn2)n1`, the percent growth worked out at 9.89 ± 17%.
`CC1CC1C(=O)NC1CCN(CC2(c3ccccc3)CCCCC2)CC1` (stereo not drawn): the percent growth amounted to 71.1 ± 43%.
For the compound `CS(=O)(=O)N1CCC(CCn2nc(Cc3cccc4ccccc34)c3c(N)ncnc32)CC1`, the percent growth was 100 ± 38%.
Consider `O=C(CN1CCOCC1)Nc1ccc2ncnc(Nc3ccc(OCc4cccc(F)c4)c(Cl)c3)c2c1`, for which the percent growth stood at 63 ± 18%.
Regarding `Cc1ccc(-c2nc(CN(Cc3ccccn3)C(C)C)cs2)o1`, the percent growth is 19.4 ± 34%.
With `CCc1ccccc1-n1c(C)cn2c3c(=O)n(C(C(=O)OC)C(C)C)c(=O)n(C)c3nc12` (stereo not drawn), the percent growth was 101 ± 14%.
As to `O=C(Nc1ccc(N2CCNCC2)nc1)c1oc(-c2ccccc2)nc1C(F)(F)F`, the percent growth was 63.6 ± 18%.
Take `O=C(c1ccc(F)cc1)N(CCNc1ccccc1)c1ccccc1`: the percent growth came out at 122 ± 66%.
`Cn1c(=O)c2c(S(C)(=O)=O)snc2n(C)c1=O`: the percent growth is 93 ± 120%.
As to `CC(C)(C)c1cnc(NC(=O)c2ccccc2O)s1`, the percent growth worked out at 1.61 ± 1.4%.
In the case of `CC(=O)Nc1ccc(-c2noc(CC3CCCN(Cc4cccc(F)c4C)C3)n2)cc1` (stereo not drawn), the percent growth was found to be 108 ± 44%.
`N#Cc1nc(-c2ccccc2)oc1S(=O)(=O)c1ccc(Cl)cc1`: the percent growth is 85.2 ± 19%.
With `NCCN(C(=O)c1ccc(Cl)cc1Cl)c1ccc(OCc2ccc(Cl)cc2)cc1`, the percent growth came to 25 ± 43%.
Take `O=C1Nc2ccc(Br)cc2C12NCCc1c2[nH]c2ccccc12` (stereo not drawn): the percent growth worked out at 112 ± 38%.
With `Cc1cccc(NC(=O)c2cc(S(=O)(=O)N(C)c3ccc(F)cc3)ccc2Cl)n1`, the percent growth turned out to be 112 ± 33%.
As to `CCN(CC)CCCN1CCN(C(=O)c2cccc(-c3noc(C(F)(F)F)n3)c2)CC1`, the percent growth came out at 138 ± 110%.
On the same count and under the same terms, the figure for `CCC(Sc1nc2ccccc2o1)C(=O)Nc1nnc(C)s1` (stereo not drawn) is 0.154 ± 0.27%; for `CC(C)NCC(=O)Nc1cccc(C(=O)Nc2cccc(C(F)(F)F)c2)c1` it is 125 ± 65%; for `COCC(C)NC(=O)CSc1ncnc2sc(-c3ccccc3)cc12` (stereo not drawn) it is 84.8 ± 13%.
Regarding `Cc1ccc2c(c1C)NC(=O)C21NN=C(c2ccccc2)S1` (stereo not drawn), the percent growth was 0.432 ± 0.48%.
Regarding `N=C(N)Nc1ccc(-c2ccc(-c3ccc(N=C(N)N)c(Cl)c3)o2)cc1Cl`, the percent growth is 53.1 ± 27%.
As for `CC1=Nc2ccc(Cl)cc2C(c2ccccc2)N1CCNC(=O)CN(C)C` (stereo not drawn), the percent growth is 84.5 ± 16%.
`CS(=O)(=O)Cc1nc2ccccc2oc1=O`: the percent growth was 88.2 ± 53%.
As for `C[C@H]1COc2c(N3CCN(C)CC3)c(F)cc3c(=O)c(C(=O)O)cn1c23`, the percent growth turned out to be 1.55 ± 1.7%.
`Cc1cc(O)nc(-n2nc(C)cc2C)n1`: the percent growth came out at 2.28 ± 2.3%.
Same read-out and setting: next, `CO[C@H]1/C=C/O[C@@]2(C)Oc3c(C)c(O)c4c(O)c(/c(=C/NN5CCN(C)CC5)c(O)c4c3C2=O)=N\C(=O)/C(C)=C\C=C/[C@H](C)[C@H](O)[C@@H](C)[C@@H](O)[C@@H](C)[C@H](OC(C)=O)[C@@H]1C`: 1.07 ± 0.94%; `CCN(CC)S(=O)(=O)c1ccc(Cl)c(C(=O)Nc2ccc3nc(C)sc3c2)c1`: 138 ± 70%.
For `CCc1ccc(S(=O)(=O)Nc2cc(CN3CCN(CCC(C)C)CC3)ccc2C)cc1`, the percent growth is 73.2 ± 8.1%.
The same measure, in the same setting: the figure for `CCc1cc(=O)n(C)c(SC(C)C(=O)Nc2ccc(F)cc2)n1` (stereo not drawn) is 74.8 ± 63%; for `O=C(NCCN1CCCC1)c1cc(NCCCCN2CCC(F)(F)CC2)nc2ccc(Cl)cc12` it is 79.3 ± 14%.
As to `CCn1ncc2c(NC3CCOCC3)c(CNC(=O)c3ccnn3C)c(C)nc21`, the percent growth turned out to be 85.7 ± 26%.
As to `Cc1ccc2[nH]c(C3CCCNC3)c(-c3ccncc3)c2c1` (stereo not drawn), the percent growth is 89.8 ± 7.2%.
